# Measurements: PubChem BioAssay (NCATS)
# “And” between values parts separate entries of the source, which are not always exact repeats. Equal values may be shown once. Results filed as inconclusive are left out. Values without a mark were called inactive. The source made the active and inactive calls. Calls come from the whole dose curve; as a rule, active = well fitted curve in the direction sought with a large enough effect; inconclusive = small, poorly fitted or top-dose-only effect, or another doubt; inactive = no such curve, though single readings can be large; an effect the other way counts as inactive or inconclusive.
# Assays:
# [1] = target: Cellular tumor antigen p53 (Homo sapiens) (UniProt P04637); assay: Primary qHTS for small molecule compounds that upregulate eGFP-tagged delta133p53alpha (in N-terminal) cells. (AID 2060322); conditions: NCI-H358 eGFP-delta133p53alpha fluorescence, 24 h; activation: active compounds read high;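 note: series mostly up to about 56 µM; 0% = DMSO vehicle and 100% = reference activator; nearly all actives have a fitted effect of over 75% in size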
# Chain of Cellular tumor antigen p53 (Homo sapiens) (P04637 whole entry, looked up): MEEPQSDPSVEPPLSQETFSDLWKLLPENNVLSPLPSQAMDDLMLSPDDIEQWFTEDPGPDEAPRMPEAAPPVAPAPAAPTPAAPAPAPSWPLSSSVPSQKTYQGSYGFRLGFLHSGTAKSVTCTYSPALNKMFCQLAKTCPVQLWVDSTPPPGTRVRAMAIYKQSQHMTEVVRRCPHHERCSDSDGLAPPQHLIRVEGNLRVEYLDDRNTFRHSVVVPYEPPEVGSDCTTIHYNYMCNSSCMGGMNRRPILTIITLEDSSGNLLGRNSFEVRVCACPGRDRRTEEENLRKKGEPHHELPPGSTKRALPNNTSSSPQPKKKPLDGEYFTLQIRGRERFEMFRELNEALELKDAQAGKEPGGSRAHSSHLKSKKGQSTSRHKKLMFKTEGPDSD
# How it was run: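 NCI-H358 cells pre-induced 24 h with 10 ng/ml doxycycline to express N-terminal eGFP-delta133p53alpha, then dosed 24 h at 37C without doxycycline; fixed, Hoechst-stained, GFP intensity by laser scanning cytometry, normalized to DMSO (0%) and 57.5 uM 5-azacytidine (100%).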
# [2] = target: Aldehyde dehydrogenase, mitochondrial (Homo sapiens) (UniProt P05091); assay: qHTS for Inhibitors of the Aldehyde Dehydrogenase Family (ALDH2) Primary screen (AID 2061308);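 note: plate controls were vehicle for no effect and reference inhibitor for full effect; nearly all actives have a fitted effect of over 55% in size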
# [3] = target: Retinaldehyde dehydrogenase 3 (Homo sapiens) (UniProt P47895); assay: qHTS for Inhibitors of the Aldehyde Dehydrogenase Family (ALDH1A3) Primary screen (AID 2061315);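 note: plate controls were DMSO vehicle for no effect and reference inhibitor for full effect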
# [4] = BET inhibitor-based combinations targeting novel dependencies in MECOM-rearranged (r) AML: SET-2 cell line (AID 2202231); conditions: SET-2 AML cells viability, CellTiter-Glo luminescence, 48 h; viability: active compounds read low, concentration not given here; note: nearly all actives have a fitted effect of over 35% in size; note: potency is the fitted concentration of half-maximal effect;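 for viability: plate controls were DMSO treated cells for no effect and wells without cells for full effect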
# How it was run: (§1)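 500 cells/well; 11-pt dose curve; 48 h, standard incubator; CellTiter-Glo luminescence after 15 min RT; DMSO/empty-well normalization; AUC plus Z-AUC (mean-centered within each line).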
# [5] = BET inhibitor-based combinations targeting novel dependencies in MECOM-rearranged (r) AML: OCI-AML3 cell line (AID 2202232); conditions: Potency: OCI-AML3 viability; note: nearly all actives have a fitted effect of over 35% in size; note: potency is the fitted concentration of half-maximal effect
# How it was run: as §1
# [6] = BET inhibitor-based combinations targeting novel dependencies in MECOM-rearranged (r) AML: MV-4-11 cell line (AID 2202233); note: nearly all actives have a fitted effect of over 45% in size; note: potency is the fitted concentration of half-maximal effect
# How it was run: (§2)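 Cells were plated at 500 per well and exposed to each drug across an 11-point dose range for 48 hr at standard incubator conditions. Viability was read by CellTiter-Glo luminescence, and activity was expressed as AUC and per-cell-line Z-transformed AUC.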
# [7] = BET inhibitor-based combinations targeting novel dependencies in MECOM-rearranged (r) AML: HNT-34 cell line (AID 2202234); note: nearly all actives have a fitted effect of over 35% in size; note: potency is the fitted concentration of half-maximal effect
# How it was run: as §2
# [8] = BET inhibitor-based combinations targeting novel dependencies in MECOM-rearranged (r) AML: UCSD-AML1 cell line (AID 2202235); note: nearly all actives have a fitted effect of over 40% in size; note: potency is the fitted concentration of half-maximal effect
# How it was run: as §2
# [9] = BET inhibitor-based combinations targeting novel dependencies in MECOM-rearranged (r) AML: AML-191 cell line (AID 2202236; note: nearly all actives have a fitted effect of over 35% in size; note: potency is the fitted concentration of half-maximal effect)
# How it was run: as §1
# [10] = BET inhibitor-based combinations targeting novel dependencies in MECOM-rearranged (r) AML: AML-194 cell line (AID 2202237; note: nearly all actives have a fitted effect of over 40% in size; note: potency is the fitted concentration of half-maximal effect)
# How it was run: as §1
Compound,activation [1],Potency [2],Potency [3],viability [4],Potency [5],Potency [6],Potency [7],Potency [8],Potency [9],Potency [10],Potency [4]
CC1=C(C)C(=O)OC(C(C)C2C(O)CC3C4C5OC5C5(O)CC(OC6OC(CO)C(O)C(O)C6O)CC(O)C5(C)C4CCC32C)C1 (stereo unspecified),-6.87%,inactive,inactive,,,,,,,,
CC(C)(C)c1ccc(C(=O)Nc2cc(Cl)c(Br)cc2C(=O)O)cc1,-3.67%,inactive,inactive,,,,,,,,
C/C=C(\C)C(=O)OC1C2(O)CC3=C4CC(=O)OC(c5ccoc5)C4(C)CCC3C(C)(C2=O)C(C(OC(C)=O)C(=O)OC)C1(C)C (stereo unspecified),-7.63%,inactive,inactive,,,,,,,,
Nc1c(NC/C=C\COc2cc(CN3CCCCC3)ccn2)c(=O)c1=O,-10.3%,inactive,inactive,,,,,,,,
CC(C)=CCC[C@](C)(O)[C@H]1CC[C@]2(C)[C@@H]1[C@H](O)CC1[C@@]3(C)CC[C@H](O)C(C)(C)[C@@H]3[C@@H](O[C@@H]3O[C@H](CO)[C@@H](O)[C@H](O)[C@H]3O[C@@H]3O[C@H](CO)[C@@H](O)[C@H](O)[C@H]3O)C[C@]12C (stereo partly specified),-11.6%,inactive,inactive,,,,,,,,
Cc1cc(C(C)Nc2ccccc2)c2nc(N3CCOCC3)cc(=O)n2c1 (stereo unspecified),9.6% and -9.82%,inactive,inactive,91.4%,2630 nM (active),16600 nM (active),16600 nM (active),16600 nM (active),18600 nM (active),23500 nM (active),
CC(=O)Nc1cccc(-n2c(=O)n(C3CC3)c(=O)c3c(Nc4ccc(I)cc4F)n(C)c(=O)c(C)c32)c1,-5.24% and -3.57%,inactive,inactive,89.5%,,,,,,,
Cc1cccc(Oc2cnc(=O)[nH]c2)c1,-25%,inactive,inactive,115%,inactive,inactive,inactive,inactive,inactive,inactive,
COc1cc(C(=O)NC2CCN(C)CC2)c(F)cc1Nc1ncc2c(n1)N(C1CCCC1)CC(F)(F)C(=O)N2C,17%,inactive,inactive,,46.8 nM (active),105 nM (active),105 nM (active),105 nM (active),118 nM (active),83.3 nM (active),93.4 nM (active)
CCn1nnc2c(N3CCOCC3)nc(-c3ccc(NC(=O)Nc4ccc(C(=O)N5CCN(C)CC5)cc4)cc3)nc21,37.4% and 20.5%,inactive,inactive,,263 nM (active),166 nM (active),148 nM (active),186 nM (active),,,1860 nM (active)
O=C(NOCC1CC1)c1ccc(F)c(F)c1Nc1ccc(I)cc1Cl,13% and 35.6% and 22.3%,inactive,inactive,,296 nM (active),7420 nM (active),8330 nM (active),16600 nM (active),11800 nM (active),,23500 nM (active)
N#Cc1ccc(C2CCCc3cncn32)cc1 (stereo unspecified),-5%,inactive,inactive,109%,inactive,inactive,inactive,inactive,inactive,inactive,
NC(=O)c1cccc2[nH]c(-c3ccc([C@H]4CCCN4)cc3F)nc12,28.6%,inactive,inactive,,20900 nM (active),16600 nM (active),,,,,20900 nM (active)
CC(C)(C)C(=O)CN1C(=O)[C@H](NC(=O)Nc2cccc(C(=O)O)c2)CN(C2CCCCC2)c2ccccc21,-7.67%,inactive,inactive,110%,inactive,inactive,inactive,inactive,inactive,,
